Measured potencies and affinities stand elsewhere. Inconclusive results are not listed. The source made the active and inactive calls.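 The calls were made as follows: active = falling luminescence with a fitted half-effect concentration at most ten times the top dose in every repeat; inconclusive = repeats disagree, poor fit, or flat moderate signal drop; inactive = the rest.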
Experiment: NIH/3T3 cell viability loss – mouse embryonic fibroblasts, dry powder, set 2, cytotoxicity control, dose response (AID 493247)
Details: NIH/3T3 cytotoxicity, CellTiter-Glo ATP luminescence, 90 h; series mostly up to 19.5 µM

SMILES | outcome
CN(Cc1ccccc1)C(=O)C1CCCN(Cc2ccccc2)C1 (stereo unspecified) | inactive
CCNC(=O)C1(C)CCCN(C(=O)Cc2ccc(OC)c(OC)c2)C1 (stereo unspecified) | inactive
CCCNC(=O)C1(C)CCN(C(=O)Cc2ccc(OC)c(OC)c2)C1 (stereo unspecified) | inactive
CCNC(=O)C1(C)CCN(C(=O)c2ccc(OC)c(OC)c2)C1 (stereo unspecified) | inactive
COc1ccc(CCN(C)C(=O)C2CCCN(Cc3ccccc3C)C2)cc1OC (stereo unspecified) | inactive
COc1ccc(CCN2CC(C(=O)NCc3ccc(F)cc3)CC2=O)cc1OC (stereo unspecified) | inactive
CCNC(=O)C1CCCN(C(=O)c2cc(OC)c(OC)c(OC)c2)CC1 (stereo unspecified) | inactive
COc1cc2c(cc1OC)C(C)N(CCC(N)=O)CC2 (stereo unspecified) | inactive
COc1cc(CN2CCC(C(=O)NC(C)c3ccc(OC)c(OC)c3)CC2)cc(OC)c1 (stereo unspecified) | inactive
CCCNC(=O)C1(C)CCCN(C(=O)c2ccc(OC(F)F)cc2)C1 (stereo unspecified) | inactive
CCNC(=O)C1(C)CCCN(Cc2cccc(Oc3ccccc3)c2)C1 (stereo unspecified) | inactive
CCCNC(=O)C1(C)CCCN(C(=O)Cc2ccc(OC)c(OC)c2)C1 (stereo unspecified) | inactive
COc1ccc(CN2CCCC(C(=O)N3CCCC3)C2)c(OC)c1OC (stereo unspecified) | inactive
COCCNC(=O)C1(C)CCCN(C(=O)c2cc(OC)c(OC)c(OC)c2)C1 (stereo unspecified) | inactive
COc1ccc(CCNC(=O)C2CCCCC2)cc1OC | inactive
O=C(CNC(=O)c1ccco1)N/N=C/c1ccc([N+](=O)[O-])o1 | inactive

From PubChem BioAssay AID493247 (Broad Institute, 2011)
